In the supplement of paper PMC8728848:
This is one part of a sample in which the strongest signals are shown more often than they occur.

How the values were obtained:
Experiment in all cases: glycan array binding signal (z-score within array); higher = stronger binding
Details in all cases: glycan notation: IUPAC condensed, linker removed
Fuc(a1-2)Gal = biological target: Fuc(a1-2)Gal
Summary of the method: (§1)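 Negative Z-scores can be read as non-binding. The Z-score is calculated within each array and then averaged across arrays of one protein sequence at different concentrations or buffers and across linkers. Arrays, 3228 in all, were curated from the Consortium for Functional Glycomics database and kept only where the protein sequence was available.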

[1] = biological target: Fuc(a1-2)Gal(b1-3)GlcNAc(b1-3)[Fuc(a1-2)Gal(b1-3)GlcNAc(b1-6)]GalNAc
Summary of the method: as §1

[2] = biological target: Fuc(a1-2)Gal(b1-4)GlcNAc(b1-3)Gal(b1-4)GlcNAc(b1-2)Man(a1-3)[Fuc(a1-2)Gal(b1-4)GlcNAc(b1-3)Gal(b1-4)GlcNAc(b1-2)Man(a1-6)]Man(b1-4)GlcNAc(b1-4)GlcNAc
Summary of the method: as §1

[3] = biological target: Fuc(a1-2)[Gal(a1-3)]Gal(b1-4)[Fuc(a1-3)]Glc
Summary of the method: as §1

[4] = biological target: Fuc(a1-3)[Gal(b1-4)]GlcNAc(b1-2)Man(a1-3)[Fuc(a1-3)[Gal(b1-4)]GlcNAc(b1-2)Man(a1-6)]Man(b1-4)GlcNAc(b1-4)[Fuc(a1-6)]GlcNAc
Summary of the method: as §1

[5] = biological target: Fuc(a1-3)[Gal(b1-4)]GlcNAc(b1-6)[Gal(b1-3)GlcNAc(b1-3)]Gal(b1-4)Glc
Summary of the method: as §1

[6] = biological target: Fuc(a1-3)[GalNAc(b1-4)]GlcNAc
Summary of the method: as §1

Fuc(a1-4)GlcNAc = biological target: Fuc(a1-4)GlcNAc
Summary of the method: as §1

[7] = biological target: Gal(a1-3)Gal(b1-3)GlcNAc(b1-2)Man
Summary of the method: as §1

[8] = biological target: Gal(a1-3)Gal(b1-3)GlcNAc(b1-6)GalNAc
Summary of the method: as §1

[9] = biological target: Gal(a1-3)Gal(b1-4)GlcNAc(b1-6)GalNAc
Summary of the method: as §1

[10] = biological target: Gal(a1-4)Gal(b1-3)GlcNAc(b1-2)Man(a1-3)[Gal(a1-4)Gal(b1-3)GlcNAc(b1-2)Man(a1-6)]Man(b1-4)GlcNAc(b1-4)GlcNAc
Summary of the method: as §1

[11] = biological target: Gal(b1-3)GlcNAc(b1-2)[Gal(b1-3)GlcNAc(b1-6)]Man(a1-6)[Gal(b1-3)GlcNAc(b1-2)Man(a1-3)]Man(b1-4)GlcNAc(b1-4)GlcNAc
Summary of the method: as §1

Gal(b1-4)GlcNAc(b1-2)Man = biological target: Gal(b1-4)GlcNAc(b1-2)Man
Summary of the method: as §1

[12] = biological target: Gal(b1-4)GlcNAc(b1-2)Man(a1-6)Man(b1-4)GlcNAc(b1-4)GlcNAc
Summary of the method: as §1

[13] = biological target: Gal(b1-4)GlcNAc(b1-2)Man(a1-6)[Man(a1-3)]Man(b1-4)GlcNAc(b1-4)GlcNAc
Summary of the method: as §1

[14] = biological target: Gal(b1-4)GlcNAc(b1-2)[Gal(b1-4)GlcNAc(b1-6)]Man(a1-6)[GlcNAc(b1-4)][Gal(b1-4)GlcNAc(b1-2)[Gal(b1-4)GlcNAc(b1-4)]Man(a1-3)]Man(b1-4)GlcNAc(b1-4)[Fuc(a1-6)]GlcNAc
Summary of the method: as §1

[15] = biological target: Gal(b1-4)GlcNAc(b1-3)Gal(b1-3)GlcNAc
Summary of the method: as §1

[16] = biological target: Gal(b1-4)GlcNAc(b1-3)Gal(b1-4)GlcNAc(b1-2)[Gal(b1-4)GlcNAc(b1-3)Gal(b1-4)GlcNAc(b1-6)]Man(a1-6)[Gal(b1-4)GlcNAc(b1-3)Gal(b1-4)GlcNAc(b1-2)Man(a1-3)]Man(b1-4)GlcNAc(b1-4)GlcNAc
Summary of the method: as §1

[17] = biological target: Gal(b1-4)GlcNAc(b1-3)Gal(b1-4)GlcNAc(b1-3)Gal(b1-4)GlcNAc(b1-2)Man(a1-3)[Gal(b1-4)GlcNAc(b1-3)Gal(b1-4)GlcNAc(b1-3)Gal(b1-4)GlcNAc(b1-2)Man(a1-6)]Man(b1-4)GlcNAc(b1-4)[Fuc(a1-6)]GlcNAc
Summary of the method: as §1

[18] = biological target: Gal(b1-4)GlcNAc(b1-3)Gal(b1-4)GlcNAc(b1-3)Gal(b1-4)GlcNAc(b1-2)[Gal(b1-4)GlcNAc(b1-3)Gal(b1-4)GlcNAc(b1-3)Gal(b1-4)GlcNAc(b1-6)]Man(a1-6)[Gal(b1-4)GlcNAc(b1-3)Gal(b1-4)GlcNAc(b1-3)Gal(b1-4)GlcNAc(b1-2)Man(a1-3)]Man(b1-4)GlcNAc(b1-4)[Fuc(a1-6)]GlcNAc
Summary of the method: as §1

[19] = biological target: Gal(b1-4)GlcNAc(b1-3)Gal(b1-4)GlcNAc(b1-3)Gal(b1-4)GlcNAc(b1-3)Gal(b1-4)GlcNAc(b1-3)Gal(b1-4)GlcNAc(b1-2)Man(a1-3)[Gal(b1-4)GlcNAc(b1-3)Gal(b1-4)GlcNAc(b1-3)Gal(b1-4)GlcNAc(b1-3)Gal(b1-4)GlcNAc(b1-3)Gal(b1-4)GlcNAc(b1-2)Man(a1-6)]Man(b1-4)GlcNAc(b1-4)GlcNAc
Summary of the method: as §1

[20] = biological target: Gal(b1-4)GlcNAc(b1-3)Gal(b1-4)GlcNAc(b1-6)[Gal(b1-3)]GalNAc
Summary of the method: as §1

[21] = biological target: Gal(b1-4)GlcNAc(b1-3)Gal(b1-4)[Fuc(a1-3)]GlcNAc(b1-3)Gal(b1-4)[Fuc(a1-3)]GlcNAc
Summary of the method: as §1

B1: SP15308F-bth-333-19-333 (Bacteroides thetaiotaomicron) (protein)
chain: SCNNEWESEQYVQMVSFKAPVNAQGVTPIYIRYKPEGKVTYQLPLIVSGSTMNSKDLNVHVGLDLDTLDVLNVEHFGSRKELFFKPLENKYYEFPETVQIPAGECTSLLPIDFALKDLDQVDKWVLPLAIQSNDPSHNYQANPRKFYRRAMLRISPFNDYSGQYSATAYKVYFKGNEKEAIVPEYHTSYVIDDKTIFFYAGLIDIDRLDRKYYKIKFEFTEEKIDLQTRKLKISSDNEDINLVVKGQPSYTVEEEMDATRPYLKHIYVTINNLEYEFTDYTSVPGYPLEYVVKGSLTMERKINTQIPDEDQAIEW
glycan array binding signal (z-score) (Fuc(a1-2)Gal): -0.518
glycan array binding signal (z-score) [1]: 0.606
glycan array binding signal (z-score) [2]: 3.55
glycan array binding signal (z-score) [3]: -0.455
glycan array binding signal (z-score) [4]: -0.717
glycan array binding signal (z-score) [5]: 0.652
glycan array binding signal (z-score) [6]: 6.34
glycan array binding signal (z-score) (Fuc(a1-4)GlcNAc): 7.35
glycan array binding signal (z-score) [7]: 0.13
glycan array binding signal (z-score) [8]: -1.04
glycan array binding signal (z-score) [9]: -0.976
glycan array binding signal (z-score) [10]: -1.15
glycan array binding signal (z-score) [11]: 0.375
glycan array binding signal (z-score) (Gal(b1-4)GlcNAc(b1-2)Man): 2.88
glycan array binding signal (z-score) [12]: -1.02
glycan array binding signal (z-score) [13]: -0.531
glycan array binding signal (z-score) [14]: 0.062
glycan array binding signal (z-score) [15]: -0.026
glycan array binding signal (z-score) [16]: -0.769
glycan array binding signal (z-score) [17]: 1.45
glycan array binding signal (z-score) [18]: 0.279
glycan array binding signal (z-score) [19]: 3.23
glycan array binding signal (z-score) [20]: -0.045
glycan array binding signal (z-score) [21]: 0.753
